A short description of assay [1]: binders of probe aFSTL3 on microarray, primary screen, stem cell growth factor project, biochemical, small-molecule microarray, fluorescence 635/667 (AID 1064).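 Also: measures binding of the biotinylated anti-FSTL3 antibody to printed compounds.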 The note with it: higher = more signal.
Assay [2] is described as follows: binders from COS7 lysate, DM2A8 probe, primary screen, torsin A project, cell lysate, small-molecule microarray, fluorescence 635/667 (AID 1065). The note with it: higher = more signal, COS7 lysate expressing mutant human TOR1A.
The nature of assay [3]: binders of probe aFGF2 on microarray, primary screen, stem cell growth factor project, biochemical, small-molecule microarray, fluorescence 635/667 (AID 1067).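 Also: measures binding of biotinylated aFGF2 protein to printed compounds on slides; z-score merges feature fluorescence and signal-to-noise across triplicate slides.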 To be noted: higher = more signal.
Assay [4] is described as follows: binders of probe aFGF10 on microarray, primary screen, stem cell growth factor project, biochemical, small-molecule microarray, fluorescence 635/667 (AID 1071).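 Also: score merges 667 nm spot intensity and signal to noise from triplicate slides.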 To be noted: higher = more signal.
Assay [5] has as its target Neurogenic locus notch homolog protein 2 (Homo sapiens) (UniProt Q04721). As to the kind of experiment: Notch2 binders on small-molecule microarrays, primary screen, biochemical, small-molecule microarray, 635 nm fluorescence, stem cell growth factors (AID 1073). The note with it: Notch2 binding, higher = more signal.
The target in assay [6] is Pro-neuregulin-1, membrane-bound isoform (Homo sapiens) (UniProt Q02297). The assay can be described thus: NRG1 binders on small-molecule microarrays, primary screen, psychiatric disease protein project, biochemical, small-molecule microarray, fluorescence 635/667 (AID 1075).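 Also: score combines 667 nm spot fluorescence with signal to noise.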 The note with it: NRG1 binding, 635 nm fluorescence, higher = more signal.
Pro-neuregulin-1, membrane-bound isoform (Homo sapiens), sequence (Q02297 whole entry, looked up, the tested form may be a part, canonical isoform): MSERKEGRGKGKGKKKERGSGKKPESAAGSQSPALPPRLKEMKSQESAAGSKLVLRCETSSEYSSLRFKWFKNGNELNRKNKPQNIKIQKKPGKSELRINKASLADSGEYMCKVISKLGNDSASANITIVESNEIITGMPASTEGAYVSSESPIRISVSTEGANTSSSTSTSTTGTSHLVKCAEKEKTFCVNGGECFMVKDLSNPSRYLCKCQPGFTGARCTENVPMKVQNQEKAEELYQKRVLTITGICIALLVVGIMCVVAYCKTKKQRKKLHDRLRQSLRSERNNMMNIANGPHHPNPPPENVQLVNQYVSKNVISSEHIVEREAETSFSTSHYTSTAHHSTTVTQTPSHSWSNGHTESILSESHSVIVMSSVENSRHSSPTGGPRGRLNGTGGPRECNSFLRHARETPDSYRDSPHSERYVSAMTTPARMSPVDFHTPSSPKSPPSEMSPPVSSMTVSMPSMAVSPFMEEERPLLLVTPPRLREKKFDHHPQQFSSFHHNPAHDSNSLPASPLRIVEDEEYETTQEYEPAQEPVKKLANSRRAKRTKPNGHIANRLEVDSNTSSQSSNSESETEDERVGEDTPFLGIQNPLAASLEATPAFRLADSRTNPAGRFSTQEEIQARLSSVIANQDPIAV
Assay [7] has as its system Neuregulin-1 EGF-like domain. As to the kind of experiment: binders of neuregulin-1 EGF-like domain, primary screen, biochemical, small-molecule microarray, 635 nm fluorescence (AID 1081).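 Also: binding of the protein to compounds printed on small-molecule microarray slides.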 To be noted: small-molecule microarray binding, higher = more signal.
The nature of assay [8]: FRG1 promoter luciferase signal modulators, primary screen, FRG1 inhibition for FSHD, cell-based, C2C12 myotubes, firefly/Renilla luciferase, luminescence (AID 1084). To be noted: higher = more signal, called active from +8 up or from −8 down.
Assay [9] in a line: binders of probe aFST on microarray, primary screen, stem cell growth factor project, biochemical, small-molecule microarray, fluorescence 635/667 (AID 1086).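 Also: score merges 667 nm fluorescence with signal-to-noise of each printed compound spot.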 To be noted: higher = more signal.
Assay [10] is described as follows: binders of probe aHhip on microarray, primary screen, stem cell growth factor project, biochemical, small-molecule microarray, fluorescence 635/667 (AID 1087).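 Also: score merges spot fluorescence at 667nm with spot signal to noise ratio.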 The note with it: higher = more signal.
The test system of assay [11] is PRMT1 (protein arginine N-methyltransferase 1). As to the kind of experiment: PRMT1 binders on small-molecule microarrays, primary screen, biochemical, small-molecule microarray, 635 nm fluorescence (AID 1088).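 Also: binding of Prmt1 protein to compounds spotted on small-molecule microarray slides.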 The note with it: small-molecule microarray binding, higher = more signal.
Assay [12] can be described thus: yeast growth modulation, basal conditions, primary screen, YJM789 clinical isolate, OD600, 24 h (AID 1089).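 Also: growth of clinical yeast isolate S. cerevisiae YJM 789 seeded 1000 cells per well; test concentration not given here.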 To be noted: S. cerevisiae YJM789 growth, higher = more signal, called active from +8 up or from −8 down.
Assay [13] is described as follows: fission yeast growth modulation, primary screen, strain 972, OD600, 24 h, no modulator (AID 1090).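 Also: basal condition with compound alone and no growth modifier present; test concentration not given here.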 The note with it: S. pombe 972 growth, higher = more signal, called active from +8 up or from −8 down.
A short description of assay [14]: S. cerevisiae growth modulation with rapamycin, primary screen, strain BY4716, OD600, 96 h (AID 1091). Also: test concentration not given here. To be noted: higher = more signal, called active from +8 up or from −8 down.
The target in assay [15] is Torsin-1A-interacting protein 2 (Homo sapiens) (UniProt Q8NFQ8). The assay can be described thus: LULL1 binders on small-molecule microarray, primary screen, cell lysate, human LULL1 lysate, 635/667 nm fluorescence (AID 1092).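 Also: score merges per-feature 667 nm fluorescence with signal-to-noise.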 To be noted: hLULL1 lysate binding, 635 nm fluorescence, higher = more signal.
Torsin-1A-interacting protein 2 (Homo sapiens), sequence (Q8NFQ8 whole entry, looked up): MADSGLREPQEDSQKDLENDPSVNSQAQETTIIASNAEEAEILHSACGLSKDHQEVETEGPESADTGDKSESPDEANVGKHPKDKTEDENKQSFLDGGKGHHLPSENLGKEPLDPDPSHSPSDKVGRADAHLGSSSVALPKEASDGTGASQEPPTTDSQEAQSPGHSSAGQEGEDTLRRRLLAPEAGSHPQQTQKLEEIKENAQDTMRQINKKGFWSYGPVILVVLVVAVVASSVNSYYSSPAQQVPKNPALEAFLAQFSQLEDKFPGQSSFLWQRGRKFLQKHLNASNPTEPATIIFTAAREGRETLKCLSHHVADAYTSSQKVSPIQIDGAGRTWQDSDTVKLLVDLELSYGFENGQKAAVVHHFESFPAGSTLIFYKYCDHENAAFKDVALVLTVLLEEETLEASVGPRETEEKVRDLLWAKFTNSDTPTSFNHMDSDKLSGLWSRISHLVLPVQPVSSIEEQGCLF
Assay [16] in a line: E. coli growth modulation, two-sided OD650, primary screen, E. coli filamentation project, strain DRC41, 24 h (AID 1093).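 Also: MC1000 strain lacking acrAB efflux and sulA so SOS filamentation is blocked; test concentration not given here.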 To be noted: OD650, 24 h, higher = more signal, called active from +8 up or from −8 down.
The nature of assay [17]: small-molecule microarray binders of probe aLefty2, primary screen, biochemical, biotinylated probe, 635/667 nm fluorescence (AID 1094).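 Also: score merges spot fluorescence near 667 nm with spot signal-to-noise ratio.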 The note with it: higher = more signal.

This passage reports composite z-score and z-score results from PubChem BioAssay.

Calls of active or inactive are those of the source.

Neurogenic locus notch homolog protein 2 (Homo sapiens), sequence (Q04721 whole entry, looked up, canonical isoform): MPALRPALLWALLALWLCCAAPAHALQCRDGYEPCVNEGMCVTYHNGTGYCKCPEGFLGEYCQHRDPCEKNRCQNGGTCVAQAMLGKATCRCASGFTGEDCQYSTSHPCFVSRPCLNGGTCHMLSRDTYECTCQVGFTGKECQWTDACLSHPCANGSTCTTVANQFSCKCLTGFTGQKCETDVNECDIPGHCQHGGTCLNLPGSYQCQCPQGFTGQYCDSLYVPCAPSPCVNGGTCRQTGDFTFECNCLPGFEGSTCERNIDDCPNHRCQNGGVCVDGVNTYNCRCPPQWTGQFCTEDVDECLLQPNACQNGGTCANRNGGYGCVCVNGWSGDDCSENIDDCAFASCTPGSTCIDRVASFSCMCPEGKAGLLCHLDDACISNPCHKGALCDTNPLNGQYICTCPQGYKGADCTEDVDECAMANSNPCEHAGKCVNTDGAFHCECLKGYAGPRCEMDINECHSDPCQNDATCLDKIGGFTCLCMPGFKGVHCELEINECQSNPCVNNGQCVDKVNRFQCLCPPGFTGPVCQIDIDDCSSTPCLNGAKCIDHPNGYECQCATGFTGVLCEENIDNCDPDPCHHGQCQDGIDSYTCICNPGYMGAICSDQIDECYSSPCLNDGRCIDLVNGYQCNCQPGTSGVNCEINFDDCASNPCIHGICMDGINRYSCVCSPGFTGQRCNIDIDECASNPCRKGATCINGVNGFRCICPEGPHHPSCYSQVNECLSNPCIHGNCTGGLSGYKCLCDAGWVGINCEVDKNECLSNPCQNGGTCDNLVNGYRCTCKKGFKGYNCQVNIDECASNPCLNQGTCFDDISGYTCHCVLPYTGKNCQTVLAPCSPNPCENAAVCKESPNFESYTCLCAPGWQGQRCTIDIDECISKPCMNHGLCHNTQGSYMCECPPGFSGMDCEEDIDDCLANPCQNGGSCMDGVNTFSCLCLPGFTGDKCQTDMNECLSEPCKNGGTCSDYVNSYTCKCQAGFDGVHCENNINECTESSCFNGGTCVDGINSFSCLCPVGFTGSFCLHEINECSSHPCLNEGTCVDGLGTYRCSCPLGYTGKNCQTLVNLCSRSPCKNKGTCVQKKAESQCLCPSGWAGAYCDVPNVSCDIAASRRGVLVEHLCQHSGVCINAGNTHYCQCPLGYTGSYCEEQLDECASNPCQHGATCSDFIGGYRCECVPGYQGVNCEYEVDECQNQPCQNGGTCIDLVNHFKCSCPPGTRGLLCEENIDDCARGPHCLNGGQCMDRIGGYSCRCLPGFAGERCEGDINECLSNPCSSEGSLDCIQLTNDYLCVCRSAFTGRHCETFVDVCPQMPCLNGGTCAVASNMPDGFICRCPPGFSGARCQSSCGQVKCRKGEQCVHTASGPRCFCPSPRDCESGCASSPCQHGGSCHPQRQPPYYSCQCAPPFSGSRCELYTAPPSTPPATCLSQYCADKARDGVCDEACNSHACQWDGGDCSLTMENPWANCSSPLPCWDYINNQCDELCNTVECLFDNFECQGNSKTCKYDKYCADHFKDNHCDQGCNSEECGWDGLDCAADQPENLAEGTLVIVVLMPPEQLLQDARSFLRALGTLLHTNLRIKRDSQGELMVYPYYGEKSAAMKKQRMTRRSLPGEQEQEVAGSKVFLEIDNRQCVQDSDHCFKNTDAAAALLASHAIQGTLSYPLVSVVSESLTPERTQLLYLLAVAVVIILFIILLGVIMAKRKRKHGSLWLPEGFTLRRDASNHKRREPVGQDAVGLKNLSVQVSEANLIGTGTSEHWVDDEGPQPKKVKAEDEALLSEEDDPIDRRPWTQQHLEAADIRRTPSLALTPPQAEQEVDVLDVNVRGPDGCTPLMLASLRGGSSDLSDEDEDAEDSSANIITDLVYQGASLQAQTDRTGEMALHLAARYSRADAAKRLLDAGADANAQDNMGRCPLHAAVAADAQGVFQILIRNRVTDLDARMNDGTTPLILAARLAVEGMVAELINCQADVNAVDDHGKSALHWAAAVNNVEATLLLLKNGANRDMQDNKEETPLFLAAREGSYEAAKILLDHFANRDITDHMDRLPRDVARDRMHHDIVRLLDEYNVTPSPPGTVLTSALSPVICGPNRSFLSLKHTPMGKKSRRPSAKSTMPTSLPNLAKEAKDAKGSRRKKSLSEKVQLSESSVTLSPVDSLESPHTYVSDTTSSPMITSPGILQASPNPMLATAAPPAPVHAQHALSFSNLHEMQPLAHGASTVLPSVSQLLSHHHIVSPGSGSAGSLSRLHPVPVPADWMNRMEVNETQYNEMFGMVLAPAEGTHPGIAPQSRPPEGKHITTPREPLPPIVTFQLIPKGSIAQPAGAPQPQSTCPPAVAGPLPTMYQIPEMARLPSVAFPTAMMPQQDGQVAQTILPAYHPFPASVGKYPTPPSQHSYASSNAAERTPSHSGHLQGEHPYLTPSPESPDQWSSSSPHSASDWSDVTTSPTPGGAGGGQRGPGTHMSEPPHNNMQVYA

Take `O=C(NCC(F)(F)F)[C@@H]1c2ccccc2C(=O)N(C2Cc3ccccc3C2)[C@H]1c1ccc(CO)cc1`: the composite z-score in assay [1] is 0.833; in assay [2], -0.67; in assay [3], -0.0487; in assay [4], -0.514; in assay [5] it was -0.98; in assay [6] it was -0.0643. The composite z-score in [7] was 0.0014; in assay [9], -0.187; in assay [10] it was -0.353; in [11], -0.236; in assay [15] it was 0.492; in assay [17] it was 0.107. Further, the z-score in [8] was -0.827 (inactive); in assay [12], -0.62 (inactive); in assay [13], -1.06 (inactive); in [14], -0.501 (inactive); in [16], 2.12 (inactive).

Consider `CO[C@H]1O[C@H](CO)[C@@H](OC(=O)Nc2ccccc2)[C@H](OC(=O)Nc2ccccc2-c2ccccc2)[C@@H]1OC(=O)Nc1ccccc1-c1ccccc1`, for which the composite z-score in [1] is -0.711; in assay [2], 0.606; in [3], -0.0141; in [4], 0.901; in assay [5], 1.49; in assay [6] it was 1.7. For the same molecule, the composite z-score in [7] was 1.31; in assay [9] it was 0.325; in assay [10], -0.0346; in assay [11], 1.53; in [15], 3.13; in [17], 0.0623. Besides, the z-score in assay [8] is -0.979 (inactive); in assay [12], 1.17 (inactive); in assay [13], -0.271 (inactive); in assay [14], -0.471 (inactive); in assay [16] it was 1.36 (inactive).

Take `CC(C)C(CO)N1C(=O)[C@@H]2C3C(=O)OCCC/C=C\[C@H]3OC23C=CCN(C(C)C)C(=O)[C@@H]13` (some centres undefined): the composite z-score in assay [1] is 0.303; in assay [2], 0.716; in [3], -0.116; in assay [4], -0.836; in assay [5], -1.43; in [6], 2.17. The composite z-score in assay [7] is 0.784; in assay [9], -0.381; in assay [10] it was -0.0994; in [11], 0.613; in assay [15], 2.65; in [17], 0.727. Also, the z-score was 0.366 (inactive) in assay [8]; -1.1 (inactive) in [12]; -1.55 (inactive) in [13]; -1.1 (inactive) in [14]; 2.41 (inactive) in assay [16].

Take `COC(=O)C(CC#Cc1ccc2c(c1)[C@]1(C(=O)N2)[C@H](C(N)=O)[C@H]2C(=O)O[C@H](c3ccccc3)[C@H](c3ccccc3)N2[C@@H]1c1ccc(O)cc1)C(=O)OC`: the composite z-score in assay [1] is -0.343; in assay [2], -0.067; in [3] it was -0.245; in assay [4] it was -1.28; in assay [5], -0.618; in assay [6] it was 0.205. In addition, the composite z-score in assay [7] was 0.699; in [9], -0.882; in [10] it was 0.384; in assay [11], -0.95; in assay [15] it was 0.0509; in assay [17], -0.117. Also, the z-score in assay [8] was -0.117 (inactive); in assay [12] it was 0.337 (inactive); in assay [13], -1.04 (inactive); in assay [14] it was 0.484 (inactive); in assay [16] it was 1.61 (inactive).

With `CC(C)C(=C=CC[C@H](O)c1ccc(OCCO)cc1)C[C@H](O)COCc1ccccc1`, the composite z-score in [1] is -0.254; in assay [2], 1.75; in assay [3], -0.128; in assay [4] it was 0.411; in [5], -0.438; in assay [6], 0.639. Also, the composite z-score is 1.09 in assay [7]; -0.0173 in assay [9]; -0.0994 in [10]; 1.23 in [11]; 1.76 in [15]; -0.119 in [17]. Besides, the z-score was -1.37 (inactive) in assay [8]; 1.09 (inactive) in assay [12]; -2.45 (inactive) in assay [13]; -0.668 (inactive) in [14]; 0.775 (inactive) in assay [16].

As for `COCCCN1C(=O)[C@@]2(Cc3ccccc31)c1ccccc1C(=O)N(Cc1ccccc1Cl)[C@H]2c1ccc(CO)cc1`, the composite z-score is 0.218 in [1]; -0.272 in assay [2]; -0.201 in [3]; -0.273 in [4]; -0.773 in assay [5]; -0.592 in assay [6]. For the same molecule, the composite z-score was -0.983 in assay [7]; 0.009 in [9]; 0.0274 in assay [10]; 0.952 in assay [11]; 1.22 in assay [15]; -0.226 in [17]. In addition, the z-score in assay [8] was 0.448 (inactive); in assay [12], -0.403 (inactive); in assay [13], -1.49 (inactive); in [14] it was -1.46 (inactive); in assay [16], 2.9 (inactive).

Turning to `C=CCC(OC(C)=O)[C@@H]1[C@@H](N(Cc2cccc3ccccc23)C(=O)Cc2ccc(OC)cc2)c2cc(OCCCO)ccc2N1C(=O)Cc1ccc(OC)cc1` (some centres undefined), the composite z-score in [1] was 0.163; in assay [2], 0.045; in assay [3], -0.0396; in assay [4] it was -0.236; in [5] it was -0.111; in [6] it was -0.0173. Besides, the composite z-score in assay [7] was -0.832; in assay [9] it was -0.0127; in assay [10], -0.113; in [11] it was -0.59; in assay [15], 0.0872; in assay [17], -0.0691. The z-score in assay [8] is -0.781 (inactive); in assay [12] it was 0.395 (inactive); in assay [13] it was -1.38 (inactive); in [14], -0.275 (inactive); in [16], 2.21 (inactive).
